Assay results: PubChem BioAssay AID1053173 (Broad Institute, 2014)
The campaign covered roughly 1,500 compounds. About 390 (26%) were called active. The rule behind the calls is not given here. Only a sample is shown. Measured potencies and affinities stand elsewhere.

biological target: Histone-lysine N-methyltransferase NSD2 (Homo sapiens) (UniProt O96028); assay: NSD2 methyltransferase inhibitors, dose response, biochemical, AlphaScreen, cherry-picked samples (AID 1053173); details: NSD2 H4 peptide methylation, 120 min; series mostly up to 10 µM; activity change, negative = inhibition: at the top concentration;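 note: 0% = neutral control wells and -100% = positive control wells on each plate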
Sequence (O96028 whole entry, looked up): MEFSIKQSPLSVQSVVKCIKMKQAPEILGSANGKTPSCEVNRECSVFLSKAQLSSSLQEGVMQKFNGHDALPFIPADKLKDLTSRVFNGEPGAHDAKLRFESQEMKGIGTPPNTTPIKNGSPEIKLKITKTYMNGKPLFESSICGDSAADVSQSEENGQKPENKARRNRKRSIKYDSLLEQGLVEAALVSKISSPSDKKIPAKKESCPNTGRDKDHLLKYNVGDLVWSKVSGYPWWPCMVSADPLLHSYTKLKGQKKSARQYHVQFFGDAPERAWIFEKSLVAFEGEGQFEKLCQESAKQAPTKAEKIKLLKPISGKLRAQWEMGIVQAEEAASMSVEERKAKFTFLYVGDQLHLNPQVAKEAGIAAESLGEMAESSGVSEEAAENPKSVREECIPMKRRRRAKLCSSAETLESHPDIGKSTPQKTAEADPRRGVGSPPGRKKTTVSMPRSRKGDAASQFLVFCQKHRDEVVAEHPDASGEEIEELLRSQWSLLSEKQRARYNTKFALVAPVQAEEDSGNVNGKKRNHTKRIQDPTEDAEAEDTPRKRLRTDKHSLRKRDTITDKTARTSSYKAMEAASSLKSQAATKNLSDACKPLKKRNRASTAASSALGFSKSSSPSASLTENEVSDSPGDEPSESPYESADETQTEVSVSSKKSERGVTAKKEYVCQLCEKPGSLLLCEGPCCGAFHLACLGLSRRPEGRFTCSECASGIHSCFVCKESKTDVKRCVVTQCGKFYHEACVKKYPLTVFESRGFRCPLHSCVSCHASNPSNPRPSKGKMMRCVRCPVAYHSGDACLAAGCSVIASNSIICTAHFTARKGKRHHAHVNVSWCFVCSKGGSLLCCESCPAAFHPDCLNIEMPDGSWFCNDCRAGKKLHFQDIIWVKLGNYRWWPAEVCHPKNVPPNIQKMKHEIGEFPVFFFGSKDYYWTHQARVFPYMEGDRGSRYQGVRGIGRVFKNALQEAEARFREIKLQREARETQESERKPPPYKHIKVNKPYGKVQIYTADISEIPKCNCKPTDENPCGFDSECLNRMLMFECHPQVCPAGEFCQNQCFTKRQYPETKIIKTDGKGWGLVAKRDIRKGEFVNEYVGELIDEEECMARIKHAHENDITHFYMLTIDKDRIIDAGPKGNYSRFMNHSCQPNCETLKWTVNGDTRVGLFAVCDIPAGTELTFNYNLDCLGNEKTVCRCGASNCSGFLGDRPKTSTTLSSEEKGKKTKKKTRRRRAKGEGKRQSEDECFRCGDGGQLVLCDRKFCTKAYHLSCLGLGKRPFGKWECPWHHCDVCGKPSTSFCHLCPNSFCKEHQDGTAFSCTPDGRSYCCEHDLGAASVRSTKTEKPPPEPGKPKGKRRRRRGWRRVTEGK

Activity change, negative = inhibition, inactive:
N=c1c(C(=O)NCc2ccco2)cc2c(=O)n3ccccc3nc2n1C1CCCC1 -4.02%, COc1cccc(CN2CCC(Oc3ccc(C(=O)N4CCCCC4)cc3)CC2)c1O -5.73%, Cc1ccc(NC(=O)CN(C)CCOc2ccccc2)c([N+](=O)[O-])c1 -3.45%, CN1CCN(/N=C/c2nc(-c3ccccc3Cl)n3ccccc23)CC1 2.35%, Cn1c(SCc2ccccc2C#N)nc2ccccc2c1=O -0.012%, COc1cn(-c2ccccc2)nc1C(=O)NCc1ccccc1 -3.17%, C=CCSc1nnc(-c2ccc(Cl)cc2Cl)o1 5.59%, CCOC(=O)C1=CN(c2cccc(F)c2)C=C(C(=O)OCC)C1c1cc(OC)c(O)c([N+](=O)[O-])c1 -7.24%, CCC1CC(CSc2ncn[nH]2)OC1=O (stereo not drawn) 0.746%, COc1ccccc1CNC(=O)C(NC(=O)Nc1ccccc1)C(C)C (stereo not drawn) -3.7%, CC(C)(C)/C=N/NC(=O)CNC(=O)c1ccc2c(c1)OCCO2 1.14%, CS(=O)(=O)N(CC(=O)NCc1ccco1)c1ccc2c(c1)OCO2 -3.9%, COc1cc(NC(=O)COC(=O)CNC(=O)c2ccc(C)cc2)c(C)cc1[N+](=O)[O-] -3.2%, CCc1ccc(NC(=S)Nc2cccc3cnccc23)cc1 -1.42%, CCOc1ccc(NC(=S)N2CCC(NC(=O)C3CCCCC3)CC2)cc1 0.233%, Cc1ccc(NC(=S)Nc2cccc3cnccc23)cc1 -5.24%, S=C(Nc1ccc2nsnc2c1)N1CCCC1 -6.84%, Fc1ccc(NC(=S)Nc2ccc3nccnc3c2)cc1 2.33%, COc1cc(/C=N/N2CCN(C3c4ccccc4-c4ccccc43)CC2)cc(OC)c1OC -4.53%, Cc1ccc(CSc2nc3c(c(=O)[nH]2)C(c2ccncc2)C2=C(CCCC2=O)N3)cc1 (stereo not drawn) -4.75%, CC(=O)c1cccc(NC(=O)c2csc(-n3nc(C)cc3C(F)(F)F)n2)c1 3.13%, CCCC(C(=O)NC(C)(C)C)N(CC1CCCO1)C(=O)CNS(=O)(=O)c1ccc(F)cc1 (stereo not drawn) -3.4%, CC(=O)Nc1ccc(SCCC2CCCCN2C)cc1 (stereo not drawn) -0.85%, CCOc1ccc(-n2cnc3sc4c(c3c2=O)CCCC4)cc1 0.365%, C[N+](C)(C)CCC(=O)N1C/C(=C/c2ccccc2)C(=O)/C(=C\c2ccccc2)C1 -3.58%, O=C(CN1C(=O)c2ccc([N+](=O)[O-])cc2C1=O)Nc1nnc(C2CC2)s1 4.34%, Cc1ccc(NC(=O)c2cc([N+](=O)[O-])ccc2NCc2cccnc2)cc1Cl -5.31%, CC(=O)N1CCc2cc(Br)cc(S(=O)(=O)NCCCN(C)Cc3ccccc3)c21 -2.14%, CN1CCC(=NNC(=O)c2cn(-c3ccccc3)nc2-c2ccccc2)CC1 0.308%, Cc1ccccc1-c1noc(C23CC4CC(CC(C4)C2)C3)n1 4.84%, CCOC(=O)C1CCCN(C(=O)c2ccc(OC(C)=O)cc2)C1 (stereo not drawn) 0.226%, Cc1nnc(Sc2cc(NCCO)c([N+](=O)[O-])c3nonc23)s1 0.095%, CC(C)CNC(=O)c1cnn2c(C(F)(F)F)cc(C(F)(F)F)nc12 -1.7%, Nc1c(Br)cc(Br)c2c1[nH]c(=O)c1ccccc12 -9.35%, CCOc1cc(N2CCOCC2)c(OCC)cc1NC(=O)c1cnccn1 -2.35%, COc1cc(/C=N/n2c(C)nnc2C)cc(OC)c1OC -1.56%, O=C(c1ccccc1OCc1ccccc1Br)N1CCN(c2ncccn2)CC1 1.96%, N#Cc1ccc(-c2ccco2)nc1SCc1ccccc1 -2.11%, CSc1nnc(-c2ccco2)c(-c2ccco2)n1 -10.2%, CCOC(=O)CC(NS(=O)(=O)c1ccc2[nH]cc(C(=O)O)c(=O)c2c1)c1ccc(OCC)c(OC)c1 (stereo not drawn) -7.85%, O=C(/C=C/c1ccc(OCCCF)cc1)N1CCN(Cc2ccccc2)CC1 -3.48%, CN1C(=O)C(=O)/C(=C(/O)c2ccccc2)C1c1ccccc1 (stereo not drawn) -2.62%, CCn1c(SC(=O)NC2CCCCC2)nnc1-c1cccs1 6.57%, Cc1cc(C)c(NC(=O)C2CC(=O)N(c3ccc4c(c3)OCCO4)C2)c(C)c1 (stereo not drawn) -2.35%, C/[N+]([O-])=C1\Cc2ccccc2C1=O 1.15%, Cc1cc(C)nc(N2CCC(C(=O)N(C)CCc3ccccc3)CC2)n1 -0.983%, O=C(CN(C(=O)c1csnn1)c1cccc2ccccc12)NCc1ccccc1 1.06%, Cc1cc(C(=O)COC(=O)c2n[nH]c3ccccc23)c(C)n1C -2.21%, O=C(NCCCn1ccnc1)C1CCN(S(=O)(=O)c2ccc(F)cc2)CC1 -3.94%, CC(=O)Nc1ccc(S(=O)(=O)NCCSCc2ccc(Cl)cc2Cl)cc1 0.56%, CC(C)NCC#CCOc1ccc(Cl)cc1 -11.6%, COC(=O)c1ccc(-n2nnnc2SCC(=O)NCc2cccc(C(=O)O)c2)cc1 1.21%, O=C(NCc1ccco1)c1scc2c1OCCO2 -1.63%, CC(C)(C)NC(=O)C(c1ccco1)N(C(=O)Cn1nnc(-c2ccc(F)cc2)n1)c1ccccc1F (stereo not drawn) 3.9%, Cc1cc(=O)oc(C)c1C(=O)OCC(=O)c1ccccc1 1.53%, O=C(c1ccccc1)c1cc2ccccc2oc1=O 0.833%, COc1ccc(N2CCOCC2)c(NC(=O)c2ccc3c(c2)OCO3)c1 -3.97%, CCC1Cc2c(nc(N)c3c(N)nc(N4CCOCC4)c(C#N)c23)O1 (stereo not drawn) -3.29%, CCOc1cc2c(C#N)c(N3CCOCC3)nc(N)c2c(N)n1 -0.342%, CC(C)n1c(NCc2nc3ccccc3n2C)nc2ccccc21 -0.542%, CCc1ccc(N2C(=O)C3C(C2=O)N2CCCN2C3c2ccccc2)cc1 (stereo not drawn) 3.23%, COc1cc(/C=C2\C(=O)ON=C2c2ccccc2)cc(Cl)c1O -10.3%, COc1ccc(CNC(=O)CCCN2C(=O)NC3(CCCC3)C2=O)cc1 4.98%, O=C1C(=Cc2ccco2)CCC1=Cc1ccco1 -10.4%, COc1ccc(NC(=O)Cn2nnc(C(=O)NCCc3ccc(OC)c(OC)c3)c2N)cc1 -1.57%, Cc1ccc(S(=O)(=O)N2CCCCC2CCNC(=O)C(=O)Nc2ccccc2F)cc1 (stereo not drawn) 2.31%, CC(=O)N(C)c1ccc(N=Nc2c(C)[nH]n(C(N)=S)c2=O)cc1 -3.77%, NS(=O)(=O)c1ccc(N/N=C/c2ccncc2)cc1 -3.56%, COC(=O)[C@H](Cc1ccccc1)NC(=O)Nc1ccc(S(N)(=O)=O)cc1 -1.38%, O=C(CSc1nc(SCC(=O)NCc2ccccc2)n(-c2ccccc2)n1)NCc1ccccc1 -1.26%, CCCCNC1=CC(=O)C(=O)c2ccccc21 -12.7%, COc1ccc(C(=O)Nc2c3c(nn2-c2ccc(Cl)cc2)CS(=O)(=O)C3)cc1 -0.12%, CC(=O)N1C2CCCCC2S[C@H]2CCCCC21 (stereo partly drawn) 1.03%, O=C(NCc1ccco1)Nc1cccc([N+](=O)[O-])c1 -2.52%, CCCCc1nc2cc(C(=O)N3CCC(O)CC3)ccc2o1 -1.24%, O=C(NC(c1ccc(Cl)cc1)c1cc(Cl)c2cccnc2c1O)c1cccnc1 (stereo not drawn) -3.15%, CCCn1c(C)nc2c(c1=O)c1nc3ccccc3nc1n2-c1ccccc1 3.1%, Cn1c(=O)c(-c2ccccc2)nc2ccccc21 10.3%, CC(=O)Nc1ccc(N(C(=O)CNC(=O)c2ccco2)C(C(=O)NCC2CCCO2)c2ccccc2)cc1 (stereo not drawn) 0.85%, CCN(CC)S(=O)(=O)c1cccc(-c2nnc(SCCCC(=O)c3ccc(F)cc3)o2)c1 3.87%, Cc1[nH]n(-c2ccccc2)c(=O)c1N=Nc1ccccc1C(=O)N1CCCCC1 -7.67%, CC1(C)Cc2c(c(-c3ccco3)[nH]c(=O)c2C#N)CS1 0.181%, CCc1ccc(-c2cc(C)no2)cc1S(=O)(=O)N1CCN(c2ccc(F)cc2)CC1 -4.42%, COc1ccc(NC(=O)CC2C(=O)NCCN2C(=O)c2ccc(N(C)C)cc2)cc1 (stereo not drawn) -1.08%, Cc1cc(NC(=O)CSc2nc3ccccc3cc2C#N)no1 -0.11%, O=C(Nc1ccc(O)cc1)C1CC=CCC1 (stereo not drawn) -10.4%, CC1CN(Cc2nc3c(c(=O)n(C)c(=O)n3C)n2CCCc2ccccc2)CC(C)O1 (stereo not drawn) -1.88%, O=C(OCc1cccc2ccccc12)C1CC(=O)N(c2ccccc2)C1 (stereo not drawn) 3.19%, COc1cccc2c1N1C(=O)c3c(C(=O)O)cccc3C1CC2(C)C (stereo not drawn) 3.68%, COc1ccc(C2C(C(=O)c3ccco3)=C(O)C(=O)N2CC2CCCO2)cc1OC (stereo not drawn) -0.379%, CCOC(=O)c1c(NC(=O)COC)sc2c1CCCC2 10.5%, CCN(C(=S)Nc1ccc(C(C)=O)cc1)C1CCCCC1 -13.8%, CC1CN(Cc2cc(=O)n3ccsc3n2)CC(C)O1 (stereo not drawn) 0.845%, CC(C)CN(C(=O)COC(=O)c1ccc([N+](=O)[O-])s1)c1c(N)n(Cc2ccccc2)c(=O)[nH]c1=O -7.51%, COCCn1c(N)c(N(Cc2ccccc2)C(=O)c2cc(=O)[nH]c3ccccc23)c(=O)[nH]c1=O 0.044%, CCn1c(SCC(=O)N2CCCCC2)nc2c1c(=O)n(C)c(=O)n2C 6.67%, CCOC(=O)C1=C(C)N(C)C(=S)NC1c1ccccc1Cl (stereo not drawn) 9.94%, COc1cc(/C=C2\SC(N)=NC2=O)cc(Cl)c1O -7.1%, O=C(CCc1nnc(-c2ccccc2)o1)NCc1cc(F)ccc1F 3.74%, CCNC(=O)C1CCCN(C(=O)c2ccccc2OC(F)(F)F)CC1 (stereo not drawn) 2.17%, Cc1ccccc1N1CC(C(=O)Nc2ccc(S(=O)(=O)N3CCOCC3)cc2)CC1=O (stereo not drawn) 1.56%, Cc1ccc(S(=O)(=O)c2ccc(Cl)cc2)cc1S(=O)(=O)N1CCOCC1 5.97%, COc1ccc(NS(=O)(=O)c2cc(NC(=O)COc3ccccc3)ccc2N2CCOCC2)cc1 1.67%, O=C(CN1CCOCCOCCN(CC(=O)Nc2ccccc2)CCOCC1)Nc1ccccc1 4.89%, Cc1ccc(/C=N/NC(=O)c2cc3ccccc3cc2O)o1 -3.67%, CCN(Cc1ccccc1)Cc1c(C)[nH]c2c(C)c(C)ccc2c1=O 0.95%, CCCc1cc(=O)n(-c2nc3ccccc3s2)[nH]1 6.4%, CC1(C)Cc2c(c(-c3ccco3)[nH]c(=O)c2C#N)CO1 3.06%
